Here are results for 35 compounds from PubChem BioAssay (Tox21).

Molecules are shown by their SMILES. Results filed as inconclusive are left out. Entries that show only a call come without a potency. Values without a mark were called inactive. Active and inactive are the calls of the source. Calls follow the shape of the dose curve; as a rule, active = well fitted curve in the direction sought with a large enough effect in the repeat runs; inconclusive = weak or mixed curves; inactive = no such curve, though single readings can be large; an effect the other way counts as inactive or inconclusive.

The nature of the first assay: A CellTox Green Cytotoxicity Assay to monitor cytotoxicity in HEK293 cells - 16 hour (AID 1224888). Also: nearly all actives have a fitted effect of over 35% in size. The note with it: CellTox Green fluorescence; series mostly up to 76.8 µM. The method in brief: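 Nonlytic real-time cytotoxicity: HEK293 + CellTox Green reagent plated, 5 h preincubation, pintool compound addition (23 nL in DMSO), 37 C for 40 h, fluorescence measured at successive time points.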
In the case of `CN1CCC(=C2c3ccccc3Sc3ccccc32)CC1`, the Potency result was “inactive”.

On to `C=C1[C@H]2CC[C@@H]3[C@H]2C(C)(C)CCC[C@]13C`, for which the Potency result is “inactive”.

With `CN1C[C@H]2c3ccccc3Oc3ccc(Cl)cc3[C@@H]2C1`, the Potency entry was “inactive”.

With `CC(CSC(=O)c1ccccc1)C(=O)N1C[C@@H](Sc2ccccc2)C[C@H]1C(=O)O` (some centres undefined), the activity change was -0.144% [at 15.8 µM, hits give high values].

Regarding `C#CCN(C)CCCOc1ccc(Cl)cc1Cl`, the Potency entry is “inactive”.

Take `C[C@@H]1C[C@H]2O[C@@]3(O[C@@H]2C(C)(C)O)[C@H](O)[C@@]2(C)[C@@H]4CC[C@H]5C(C)(C)[C@@H](O[C@@H]6OC[C@@H](O)[C@H](O)[C@H]6O)CC[C@@]56C[C@@]46CC[C@]2(C)[C@@H]13`: the Potency result is “inactive”.

`CC1CCC(=O)C1=O` (centres undefined): the Potency result was “inactive”.

Take `CCOC(=O)C(=O)CCc1ccccc1`: the Potency entry is “inactive”.

For the compound `CC(C)(C)Cl`, the Potency entry was “inactive”.

For `O=C(O)C1(C(=O)O)CCC1.[NH2-].[NH2-].[Pt+2]`, the Potency entry was “inactive”.

For the compound `Nc1ccccc1S(=O)(=O)c1ccccc1`, the Potency result is “inactive”.

Consider `Nc1ccc(S(=O)(=O)Nc2ccccc2)cc1`, for which the Potency result is “inactive”.

As for `Cc1oc(-c2ccccc2)nc1CCOc1cccc2c1ccn2CCC(=O)O`, the Potency entry was “inactive”.

`O=C(NCCO[N+](=O)[O-])c1cccnc1`: the Potency entry is “inactive”.

For the compound `O=[N+]([O-])c1cccc(S(=O)(=O)O)c1`, the Potency result is “inactive”.

As for `CC(C)OC(=O)C(C)N(C(=O)c1ccccc1)c1ccc(F)c(Cl)c1` (centres undefined), the Potency entry was “inactive”.

Take `CN(C)CCN(Cc1ccsc1)c1ccccn1`: the Potency entry is “inactive”.

For `CCO[Si](CCCCl)(OCC)OCC`, the Potency result is “inactive”.

`O=C(O)C(S)C(S)C(=O)O` (centres undefined): the Potency result was “inactive”.

The nature of the next assay: qHTS RealTime-Glo MT Cell Viability Assay in HepG2 cells - 0 hour (AID 1224889). Also: nearly all actives have a fitted effect of over 50% in size. The following applies: RealTime-Glo luminescence; series mostly up to 76.8 µM. The gist of the method:
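Compound treatment began 5 h after plating HepG2 cells (600/well) with NanoLuc luciferase and prosubstrate. Plates stayed at 37 C for 40 h; luminescence was captured at six time points, 0 h through 40 h.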
Consider `O=CC1CC=CCC1` (centres undefined), for which the Potency result was “inactive”.

As to `C=CCOc1ccccc1OCC(O)CNC(C)C` (centres undefined), the Potency result is “inactive”.

In the case of `C#CCN(C)CCCOc1ccc(Cl)cc1Cl`, the Potency entry was “inactive”.

With `COCCCN1CCC(NC(=O)c2cc(Cl)c(N)c3c2OCC3)CC1`, the Potency entry is “inactive”.

With `O=S(c1cc(Cl)cc(Cl)c1O)c1cc(Cl)cc(Cl)c1O`, the Potency result is “inactive”.

With `O=C(O)C1(C(=O)Nc2ccc(Cl)cc2Cl)CC1`, the Potency result was “inactive”.

As for `CCC(CC)Nc1ccc(C)c(C)c1`, the Potency entry was “inactive”.

On to `CCCCCCCCO[C@@H]1O[C@H](CO)[C@@H](O)[C@H](O)[C@H]1O`, for which the Potency entry was “inactive”.

Consider `CCCCC(CC)COC(=O)CCCCCCCCC(=O)OCC(CC)CCCC` (centres undefined), for which the Potency result is “inactive”.

As to `CCOc1ccc(N=Nc2ccc(/C=C/c3ccc(N=Nc4ccc(OCC)cc4)cc3S(=O)(=O)O)c(S(=O)(=O)O)c2)cc1`, the Potency result was “inactive”.

Regarding `O=[N+]([O-])c1cccc(S(=O)(=O)O)c1`, the Potency result is “inactive”.

`COc1ccc(C)cc1[N+](=O)[O-]`: the Potency entry is “inactive”.

Consider `O=C(O)c1ccco1`, for which the Potency entry is “inactive”.

A short description of the next assay: A CellTox Green Cytotoxicity Assay to monitor cytotoxicity in HepG2 cells - 8 hour (AID 1224890). Also: nearly all actives have a fitted effect of over 45% in size. The following applies: CellTox Green fluorescence; series mostly up to 76.8 µM. The gist of the method: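 Read-out is fluorescence of a cyanine dye excluded from live cells that stains DNA of dead HepG2 cells, with signal proportional to cytotoxicity. Plates were read at 0, 8, 16, 24, 32 and 40 h after compound addition.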
As for `CN1CCC(=C2c3ccccc3Sc3ccccc32)CC1`, the Potency entry is “inactive”.

Consider `C=C1[C@H]2CC[C@@H]3[C@H]2C(C)(C)CCC[C@]13C`, for which the Potency result was “inactive”.

In the case of `CN1C[C@H]2c3ccccc3Oc3ccc(Cl)cc3[C@@H]2C1`, the Potency entry is “inactive”.

`O=CC1CC=CCC1` (centres undefined): the Potency entry was “inactive”.

Take `CC(CSC(=O)c1ccccc1)C(=O)N1C[C@@H](Sc2ccccc2)C[C@H]1C(=O)O` (some centres undefined): the cytotoxicity increase is -3.03% [at 15.8 µM].

Turning to `C=CCOc1ccccc1OCC(O)CNC(C)C` (centres undefined), the Potency result is “inactive”.

Regarding `CCCCCCCCCCCc1ccccc1`, the Potency result was “inactive”.

For `C[C@@H]1C[C@H]2O[C@@]3(O[C@@H]2C(C)(C)O)[C@H](O)[C@@]2(C)[C@@H]4CC[C@H]5C(C)(C)[C@@H](O[C@@H]6OC[C@@H](O)[C@H](O)[C@H]6O)CC[C@@]56C[C@@]46CC[C@]2(C)[C@@H]13`, the Potency result is “inactive”.

Regarding `COCCCN1CCC(NC(=O)c2cc(Cl)c(N)c3c2OCC3)CC1`, the Potency entry was “inactive”.

With `CC(=O)[O][Al][O]C(C)=O`, the Potency result was “inactive”.

For the compound `c1ccc(CNCCNCc2ccccc2)cc1`, the Potency result was “inactive”.

For the compound `CC1CCC(=O)C1=O` (centres undefined), the Potency result was “inactive”.

On to `O=S(c1cc(Cl)cc(Cl)c1O)c1cc(Cl)cc(Cl)c1O`, for which the Potency result was “inactive”.

Consider `CCC(CC)Nc1ccc(C)c(C)c1`, for which the Potency entry is “inactive”.

For the compound `Nc1ccc([N+](=O)[O-])c(C(F)(F)F)c1`, the Potency result is “inactive”.

For `CCOC(=O)C(=O)CCc1ccccc1`, the Potency result was “inactive”.

Take `CC(C)(C)Cl`: the Potency result is “inactive”.

With `O=C(O)C1(C(=O)O)CCC1.[NH2-].[NH2-].[Pt+2]`, the Potency result is “inactive”.

Consider `CCCCCCCCO[C@@H]1O[C@H](CO)[C@@H](O)[C@H](O)[C@H]1O`, for which the Potency result was “inactive”.

On to `Nc1ccccc1S(=O)(=O)c1ccccc1`, for which the Potency result is “inactive”.

As for `CCCCC(CC)COC(=O)CCCCCCCCC(=O)OCC(CC)CCCC` (centres undefined), the Potency result is “inactive”.

As for `Nc1ccc(S(=O)(=O)Nc2ccccc2)cc1`, the Potency result was “inactive”.

In the case of `Cc1oc(-c2ccccc2)nc1CCOc1cccc2c1ccn2CCC(=O)O`, the Potency result was “inactive”.

Consider `O=C(NCCO[N+](=O)[O-])c1cccnc1`, for which the Potency entry is “inactive”.

For the compound `CCCC(=O)Nc1ccc(O)c(C(C)=O)c1`, the Potency result is “inactive”.

Take `CCOc1ccc(N=Nc2ccc(/C=C/c3ccc(N=Nc4ccc(OCC)cc4)cc3S(=O)(=O)O)c(S(=O)(=O)O)c2)cc1`: the Potency entry is “inactive”.

For the compound `COc1ccc(C)cc1[N+](=O)[O-]`, the Potency result was “inactive”.

Regarding `CC(C)OC(=O)C(C)N(C(=O)c1ccccc1)c1ccc(F)c(Cl)c1` (centres undefined), the Potency entry was “inactive”.

Regarding `O=C(O)c1ccco1`, the Potency result was “inactive”.

Turning to `CN(C)CCN(Cc1ccsc1)c1ccccn1`, the Potency entry was “inactive”.

Consider `CCO[Si](CCCCl)(OCC)OCC`, for which the Potency entry is “inactive”.

As for `O=C(O)C(S)C(S)C(=O)O` (centres undefined), the Potency result was “inactive”.
